Sa RN4220 lethal = growth inhibition of S. aureus RN4220, primary screen, OD600; 16 h; inhibition, % (test concentration not listed); actives 0.33% (n = 330,000); AID 1259311, 2017; in the data active = inhibition above about 85%;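 note: plate controls were untreated cells for no effect and reference antibiotic for full effect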
MazEF act = activators of E. coli MazEF toxin-antitoxin RNase, primary screen, biochemical, fluorescence, uHTS. Endoribonuclease toxin MazF (Escherichia coli (strain K12)), P0AE70. FAM/BHQ RNA-DNA oligo cleavage fluorescence, 5 h. activation, % at 20 µM. actives 0.32% (n = 350,000); in the data active = activation above about 50%
Mtb hypoxia inh = PubChem AID 1159583; actives 0.1% (n = 300,000); M. tuberculosis hypoxia-regulated fluorescent reporter, fluorescence; fluorescence inhibition, % (test concentration not listed); in the data active = fluorescence inhibition mostly above about 23%, no sharp cut-off; inactive = mostly below about 17%
PfHsp40 yeast = rescue of yeast from PfHsp40 toxicity, primary screen, S. cerevisiae, ATP luminescence | S. cerevisiae expressing PfHsp40, growth rescue | growth rescue, % at 12.5 µM | actives 0.68% (n = 340,000); in the data active = growth rescue above about 28%, passing the limit was not always enough;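 note: yeast W303a lacking pdr1 and pdr3 grown in galactose medium; growth measured after three days at 30 °C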
Sa ugtP lethal = growth inhibition of ugtP-null S. aureus, primary screen, RN4220 ugtP deletion, OD600; actives 0.54% (n = 330,000); growth inhibition, % (no concentration beside the values); 16 h; in the data active = growth inhibition above about 68%;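 note: plate controls were untreated wells for no effect and antibiotic for full effect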
TcdB inh = TcdB glycohydrolase inhibitors, primary screen, biochemical, single point, plate reader; TcdB glycohydrolase enzymatic assay; actives 0.24% (n = 350,000); Toxin B (Clostridioides difficile), P18177; inhibition, % at 9.99 µM; in the data active = inhibition above about 10%
Target sequence (P18177 whole entry, looked up): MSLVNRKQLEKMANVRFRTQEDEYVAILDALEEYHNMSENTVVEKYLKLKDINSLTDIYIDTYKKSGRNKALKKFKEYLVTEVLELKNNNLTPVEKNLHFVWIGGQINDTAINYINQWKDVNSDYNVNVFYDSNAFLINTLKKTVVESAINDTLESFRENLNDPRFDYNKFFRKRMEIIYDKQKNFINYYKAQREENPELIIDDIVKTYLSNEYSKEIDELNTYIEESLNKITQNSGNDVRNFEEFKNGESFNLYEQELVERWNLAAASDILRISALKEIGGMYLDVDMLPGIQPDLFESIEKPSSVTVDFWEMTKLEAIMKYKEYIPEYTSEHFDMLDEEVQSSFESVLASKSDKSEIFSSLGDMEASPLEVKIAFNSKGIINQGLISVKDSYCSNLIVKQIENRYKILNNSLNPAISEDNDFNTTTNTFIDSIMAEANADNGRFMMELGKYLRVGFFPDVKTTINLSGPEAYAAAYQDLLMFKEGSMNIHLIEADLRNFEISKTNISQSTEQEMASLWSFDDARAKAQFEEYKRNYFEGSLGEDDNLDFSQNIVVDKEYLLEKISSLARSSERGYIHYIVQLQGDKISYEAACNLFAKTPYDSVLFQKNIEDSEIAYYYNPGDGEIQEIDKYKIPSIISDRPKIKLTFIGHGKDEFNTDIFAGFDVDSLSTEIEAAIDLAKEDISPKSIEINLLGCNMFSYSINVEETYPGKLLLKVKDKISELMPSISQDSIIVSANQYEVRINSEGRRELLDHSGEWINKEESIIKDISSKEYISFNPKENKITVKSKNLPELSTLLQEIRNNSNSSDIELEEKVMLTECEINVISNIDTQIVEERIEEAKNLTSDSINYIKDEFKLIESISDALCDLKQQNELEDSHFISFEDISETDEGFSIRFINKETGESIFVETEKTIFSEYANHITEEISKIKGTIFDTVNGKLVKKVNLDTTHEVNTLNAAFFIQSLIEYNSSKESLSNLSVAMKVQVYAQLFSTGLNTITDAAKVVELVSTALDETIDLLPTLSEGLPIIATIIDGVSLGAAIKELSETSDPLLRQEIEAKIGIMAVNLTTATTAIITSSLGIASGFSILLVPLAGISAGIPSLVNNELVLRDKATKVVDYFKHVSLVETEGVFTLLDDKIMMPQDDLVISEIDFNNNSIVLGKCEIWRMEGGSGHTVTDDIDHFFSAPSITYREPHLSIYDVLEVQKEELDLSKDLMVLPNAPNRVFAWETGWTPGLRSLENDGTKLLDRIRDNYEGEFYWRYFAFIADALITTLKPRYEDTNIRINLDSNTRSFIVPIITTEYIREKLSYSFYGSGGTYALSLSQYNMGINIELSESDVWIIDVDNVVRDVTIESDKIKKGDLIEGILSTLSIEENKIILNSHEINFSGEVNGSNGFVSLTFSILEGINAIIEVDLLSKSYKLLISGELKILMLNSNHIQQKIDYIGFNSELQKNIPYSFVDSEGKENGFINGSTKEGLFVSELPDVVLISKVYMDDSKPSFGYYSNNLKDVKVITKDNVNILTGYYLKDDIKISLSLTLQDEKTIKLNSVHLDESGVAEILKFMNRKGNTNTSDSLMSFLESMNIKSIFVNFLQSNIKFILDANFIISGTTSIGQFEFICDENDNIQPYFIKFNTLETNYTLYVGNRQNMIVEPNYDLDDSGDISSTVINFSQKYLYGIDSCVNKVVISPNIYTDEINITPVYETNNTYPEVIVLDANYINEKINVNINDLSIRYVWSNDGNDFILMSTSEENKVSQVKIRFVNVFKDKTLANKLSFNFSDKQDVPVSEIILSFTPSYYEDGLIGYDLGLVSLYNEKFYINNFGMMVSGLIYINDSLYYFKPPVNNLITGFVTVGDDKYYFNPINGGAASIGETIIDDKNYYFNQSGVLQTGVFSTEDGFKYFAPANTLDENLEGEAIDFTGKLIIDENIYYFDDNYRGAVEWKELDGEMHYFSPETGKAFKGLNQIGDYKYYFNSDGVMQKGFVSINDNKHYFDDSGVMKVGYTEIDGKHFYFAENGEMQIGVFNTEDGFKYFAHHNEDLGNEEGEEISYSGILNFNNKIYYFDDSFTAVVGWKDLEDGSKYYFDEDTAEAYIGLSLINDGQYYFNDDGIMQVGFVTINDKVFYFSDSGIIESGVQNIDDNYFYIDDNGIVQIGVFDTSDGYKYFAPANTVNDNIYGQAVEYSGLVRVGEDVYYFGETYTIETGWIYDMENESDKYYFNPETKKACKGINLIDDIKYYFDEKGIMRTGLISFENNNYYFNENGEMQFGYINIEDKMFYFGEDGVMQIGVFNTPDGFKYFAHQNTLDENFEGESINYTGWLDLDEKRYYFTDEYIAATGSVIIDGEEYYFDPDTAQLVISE
* = called active by the depositor; / = not tested or not shown; ! = not confirmed by another sample. Rows were chosen to be rich in hits. Some 1.3% of all compounds tested hit in one or more screens of this group.

SMILES	Sa RN4220 lethal	MazEF act	Mtb hypoxia inh	PfHsp40 yeast	Sa ugtP lethal	TcdB inh
Cc1ccc(CS(=O)Cc2ccc(C(=O)N3CCN(c4ccc(F)cc4)CC3)o2)cc1 (configuration not stated)	-3	-8	3	0	29	0
COc1ccc(NC(=O)N[C@H]2CC[C@H](CCNC(=O)c3ccccc3F)O[C@H]2CO)cc1	/	/	/	/	/	0
CC(C)CCOC(=O)C[N+](C)(C)CCOC1CC2CCC1(C)C2(C)C (configuration not stated)	45	21	41*	-1	101*	2
CC1=CC(=NOS(=O)(=O)c2ccccc2)C(C(C)C)=CC1=O	6	/	10	/	6	/
Cc1cccc(CSC(Nc2ccc(F)cc2)=C(C#N)C#N)c1	100*	-3	5	0	97*	/
COc1ccc2c3c(n(C)c2c1)[C@@H](CO)N(CC1CC1)CC31CCN(C(=O)c2ccc(F)cc2)CC1	/	/	/	/	/	0
O=c1c2ccccc2oc2ccccc12	/	/	/	/	/	0
COc1ccccc1-c1cn[nH]c1-c1ccc(O)cc1O	-2	6	2	1	-4	14*
NC1CCN(c2nc3c(cc2F)c(=O)c(C(=O)O)cn3-c2ccc(F)cc2F)C1 (configuration not stated)	100*	5	/	0	99*	-10
C=C1c2cccc(O)c2C(=O)C2C(=O)[C@]3(O)C(=O)C(C(N)=O)C(=O)[C@@H](N(C)C)[C@@H]3[C@@H](O)[C@H]12 (some centres not stated)	/	-9	/	60*	/	-1
O=C(CCl)N(c1ccccc1)c1c[nH]c2ccccc12	91	1	/	8	90*	/
Cc1ccc(C=NNC(=O)c2nnn(-c3nonc3N)c2CN(C)C)s1	5	/	2	/	12	/
CCCNC(=O)C[C@@H]1CC[C@H]2[C@@H](COc3ccc(NC(=O)Cc4ccccc4)cc3C(=O)N2C)O1	/	/	/	/	/	0
Cc1ccc(C(=O)OCC(=O)N(C)c2ccccc2)c(C)c1	1	-1	-3	2	5	0
CCCCNC(=O)/C(C#N)=c1\s/c(=C\c2ccccc2OC(F)F)c(=O)n1CCCOC	/	85*	/	-1	/	1
O=c1c(-c2nnc(SCc3ccc(Cl)c(Cl)c3)o2)cccn1Cc1ccccc1	-16	-9	2	0	86*	/
Cc1ccc(S(=O)(=O)NCC[C@H]2CC[C@H](NC(=O)Nc3cccc(F)c3)[C@H](CO)O2)cc1	/	/	/	/	/	1
CCn1cc(C(=O)O)c(=O)c2cc(F)c(N3CCN(C(=S)NC(=O)c4ccccc4Br)CC3)cc21	98*	3	-8	0	99*	10*
CCCCCCC[C@@H](C/C=C/CCC(=O)O)OC	7	-10	-5	0	7	-1
OCC12CO[C@@H]3c4ccccc4[C@H](OC1)N32 (some centres not stated)	1	0	/	45*	1	/
C=CCC[C@H](Cc1ccc(F)cc1)C(=O)OC[C@@H](Cc1c[nH]c2ccccc12)NC(=O)[C@@H](CC=C)CC(=O)NCCO	/	9	/	57*	/	-4
O=c1oc2cc(Oc3c([N+](=O)[O-])cc(C(F)(F)F)cc3[N+](=O)[O-])ccc2c2c1CCCC2	44	6	-4	0	94*	/
COc1cc(/C=C2\SC(=S)N(NS(=O)(=O)c3ccc(C)cc3)C2=O)ccc1O	86*	-187	12	303*	71	0
CC(C)(C)c1ccc(-c2cc(-c3ccccc3O)[nH]n2)cc1	-7	10	6	34*	62	-4
CC(C)=CCC/C(C)=C/CNC(=O)C[C@H]1C[C@H](C(=O)N2CCCCC2)[C@@]2(CCc3ccccc3)c3[nH]c4cc(-c5ccco5)ccc4c3CCN2C1=O	4	75*	-10	-1	-1	/
SMILES	Sa RN4220 lethal	MazEF act	Mtb hypoxia inh	PfHsp40 yeast	Sa ugtP lethal	TcdB inh
CC1=Nc2ccccc2/C1=C\c1nc(-c2ccc(C(F)(F)F)cc2)oc1O	67	57*	6	0	60	-1
O=C(CN1CCCc2ccccc21)N/N=C/c1ccccc1	/	23	/	0	/	0
Cc1ccc(-c2nc3ccc(Cl)cc3c(=O)n2O)cc1	18	3	12	355*	0	-2
O=C(NC(=S)Nc1ccc(N2CCOCC2)cc1)c1ccccc1	4	-11	6	0	46	23*
CCOc1ccc(CNC(=S)NCc2ccc(OCC)cc2)cc1	1	-5	4	-1	-3	1
O=C(NC(=S)NNS(=O)(=O)c1ccccc1)c1cccnc1	0	-3	17	0	8	11*
COc1ccccc1C(CNC(=O)CN1C(=O)NC(C)(c2ccc3ccccc3c2)C1=O)N1CCCC1 (configuration not stated)	-3	6	30*	0	6	1
O=C(NC(C(=O)N/N=C/c1cc([N+](=O)[O-])ccc1O)c1n[nH]c(=O)c2ccccc12)c1ccccc1 (configuration not stated)	/	3	/	82*	/	0
O=C(COc1ccc(Cl)cc1)Nc1nnc(-c2ccc3c(c2)CCCC3)o1	100*	-14	0	-1	96*	3
CN(C)CCCNc1cc(C(C)(C)C)nc2c(-c3ccc(Cl)cc3)cnn12	101*	-23	/	44*	100*	5
COc1ccc(OC)c(-c2csc(N(Cc3ccco3)C(=O)c3cccs3)n2)c1	1	-14	7	-1	-6	/
COc1ccc(C)cc1NC(=O)CSc1nnc(COc2ccc(Cl)cc2)n1Cc1ccco1	-4	5	4	48*	-26	/
O=C1C=C(c2cccc(Cl)c2)CC(c2ccc3c(c2)OCO3)C1 (configuration not stated)	7	/	24	/	9	/
COc1ccc(-c2nnc(SCC(=O)NN=Cc3ccccc3C(=O)O)n2-c2ccccc2)cc1	20	/	6	/	18	/
COCCCNC(=S)NC1CC2CCC(C1)N2Cc1ccccc1 (configuration not stated)	7	11	6	35*	-2	0
Cc1ccc([C@H]2C(C(=O)O)=CC[C@@H](c3ccc(C(C)C)cc3)N2S(=O)(=O)c2ccc(C)cc2)cc1	18	3	0	8	-11	0
Cn1c(COc2ccc3ccccc3c2)nnc1SCC(N)=O	7	2	8	-1	-8	/
CN(C)/C=C(\C#N)C(=O)NN=C(CC(=O)C(F)(F)F)c1ccco1	-1	/	-4	/	2	/
CC1(C)CC[C@]2(C(=O)O)CC[C@]3(C)C(=CCC4[C@@]5(C)CCC(O)C(C)(C)C5CC[C@]43C)C2C1 (some centres not stated)	81	/	-1	/	91*!	/
O=C(C[C@@H]1CC[C@@H]2[C@H](COC[C@@H](O)CN2C(=O)Nc2ccc(Cl)c(Cl)c2)O1)NCc1ccccc1	/	/	/	/	/	0
Cc1cccc(Nc2nc(N)c([N+](=O)[O-])c(N3CCN(C)CC3)n2)c1	0	-4	3	-1	-11	/

Screening data (PubChem)
